Activity calls are given as the source filed them. Rule for the calls: active = hit-call score of the fitted dose curve at least 0.9, where 1 is the maximum; inactive = score below 0.9.
Assays:
Details in all cases: mRNA level, 48 h; actives raise or lower the signal
[1] = read-out: Ezrin (EZR), EZR (gene 7430); test: LTEA_HepaRG_EZR: Life Technologies and Expression Analysis (LTEA) Assay for Ezrin (EZR) using HepaRG (AID 2283491)
How it was run: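 Read-out is EZR transcript level by qRT-PCR, normalized to three housekeeping genes and fitted bidirectionally against the DMSO control. Human HepaRG cells received test chemicals for 48 h at eight half-log concentrations up to 100 uM in 0.5% DMSO.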

[2] = read-out: Cytochrome P450 3A7 (Homo sapiens) (UniProt P24462); test: LTEA_HepaRG_CYP3A7: Life Technologies and Expression Analysis (LTEA) Assay for CYP3A7 using HepaRG (AID 2283492)
How it was run: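 Cells were thawed, plated, cultured 48 h, then treated for a further 48 h with chemicals (eight-point half-log series from 100 uM, 0.5% DMSO). RNA was isolated and CYP3A7 expression quantified by qRT-PCR normalised to ACTB, GAPDH and POLR2A.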

CYP3A5 (gene 1577) = test: LTEA_HepaRG_CYP3A5: Life Technologies and Expression Analysis (LTEA) Assay for CYP3A5 using HepaRG (AID 2283493)
How it was run: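 Human HepaRG hepatic cells receive 48 h chemical treatment at eight concentrations (half-log steps from 100 uM) in 0.5% DMSO. Expression of CYP3A5 is quantified by Fluidigm qRT-PCR and normalized to three reference genes.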

[3] = read-out: Fatty Acid-Binding Protein 1 (FABP1), FABP1 (gene 2168); test: LTEA_HepaRG_FABP1: Life Technologies and Expression Analysis (LTEA) Assay for Fatty Acid-Binding Protein 1 (FABP1) using HepaRG (AID 2283494)
How it was run: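 Values reflect bidirectional concentration-response fitting of FABP1 mRNA change against 0.5% DMSO controls. Human HepaRG cultures received eight half-log doses (top 100 uM) for 48 h; expression quantified by TaqMan qRT-PCR with housekeeping-gene normalization.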

[4] = read-out: Cytochrome P450 4A22 (Homo sapiens) (UniProt Q5TCH4); test: LTEA_HepaRG_CYP4A22: Life Technologies and Expression Analysis (LTEA) Assay for Cytochrome P450 4A22 (CYP4A22) using HepaRG (AID 2283495)
How it was run: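 Cryopreserved HepaRG cells, plated and cultured 48 h, then switched to serum-free induction medium and treated 48 h (duplicates, up to 100 uM, half-log steps, 0.5% DMSO). Expression change of CYP4A22 was fitted bidirectionally against vehicle.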

[5] = read-out: Cytochrome P450 7A1 (Homo sapiens) (UniProt P22680); test: LTEA_HepaRG_CYP7A1: Life Technologies and Expression Analysis (LTEA) Assay for Cytochrome P450 7A1 (CYP7A1) using HepaRG (AID 2283496)
How it was run: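 HepaRG, 48 h exposure, 8-pt half-log series from 100 uM, 0.5% DMSO vehicle, duplicates. Readout: TaqMan qRT-PCR mRNA vs three housekeeping genes; bidirectional curve fit against DMSO baseline.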

[6] = read-out: Glutathione S-Transferase (GSTA2), GSTA2 (gene 2939); test: LTEA_HepaRG_GSTA2: Life Technologies and Expression Analysis (LTEA) Assay for Glutathione S-Transferase (GSTA2) using HepaRG (AID 2283497)
How it was run: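 Oxidative-stress marker GSTA2 is quantified by TaqMan qRT-PCR in HepaRG cultures treated 48 h across an eight-point range to 100 uM. Expression is normalized to endogenous controls and compared with 0.5% DMSO vehicle.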

[7] = read-out: Glutamate-cysteine ligase catalytic (GCLC), GCLC (gene 2729); test: LTEA_HepaRG_GCLC: Life Technologies and Expression Analysis (LTEA) Assay for Glutamate-cysteine ligase catalytic (GCLC) using HepaRG (AID 2283498)
How it was run: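 Oxidative-stress marker GCLC is measured as mRNA change in human HepaRG liver cells after 48 h chemical treatment in 0.5% DMSO, eight concentrations from 100 uM. Activity is fitted bidirectionally against vehicle.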

[8] = read-out: growth arrest and DNA damage 45 (GADD45G), GADD45G (gene 10912); test: LTEA_HepaRG_GADD45G: Life Technologies and Expression Analysis (LTEA) Assay for growth arrest and DNA damage 45 (GADD45G) using HepaRG (AID 2283499)
How it was run: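 Human hepatic HepaRG line treated 48 h with chemicals (eight concentrations, half-log steps from 100 uM); transcript induction or repression of GADD45G scored by qRT-PCR versus DMSO vehicle.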

[9] = read-out: Glutamate-cysteine ligase regulatory (GCLM), GCLM (gene 2730); test: LTEA_HepaRG_GCLM: Life Technologies and Expression Analysis (LTEA) Assay for Glutamate-cysteine ligase regulatory (GCLM) using HepaRG (AID 2283500)
How it was run: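 Endpoint is GCLM transcript level by qRT-PCR, normalized to three housekeeping genes, after 48 h chemical exposure of human HepaRG cells (0.5% DMSO vehicle, top 100 uM, half-log dilutions). Fitting was bidirectional relative to DMSO.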

[10] = read-out: Glutathione S-transferase M3 (GSTM3), GSTM3 (gene 2947); test: LTEA_HepaRG_GSTM3: Life Technologies and Expression Analysis (LTEA) Assay for Glutathione S-transferase M3 (GSTM3) using HepaRG (AID 2283501)
How it was run: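 Changes in GSTM3 expression, an oxidative-stress marker, were scored by bidirectional curve fitting against 0.5% DMSO vehicle. Human HepaRG cultures received chemicals for 48 h in duplicate, highest concentration 100 uM with half-log dilutions.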

[11] = read-out: Heat shock 70 kDa protein 1 (HSPA1A), gene 3303; test: LTEA_HepaRG_HSPA1A: Life Technologies and Expression Analysis (LTEA) Assay for Heat shock 70 kDa protein 1 (HSPA1A) using HepaRG (AID 2283502)
How it was run: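 Cells were plated and cultured for 48 h, then switched to serum-free induction medium. Chemicals were added at eight half-log concentrations up to 100 uM for 48 h. RNA was then isolated and HSPA1A measured by qRT-PCR with bidirectional curve fitting against DMSO.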

[12] = read-out: Hypoxia-inducible factor 1-alpha (Homo sapiens) (UniProt Q16665); test: LTEA_HepaRG_HIF1A: Life Technologies and Expression Analysis (LTEA) Assay for Hypoxia-inducible factor 1 (HIF1A) Trancription factor using HepaRG (AID 2283503)
How it was run: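 HIF1A transcript level read by qRT-PCR (ACTB, GAPDH, POLR2A normalization) after 48 h chemical exposure of HepaRG cultures. Eight half-log concentrations, top 100 uM, 0.5% DMSO vehicle, duplicates; bidirectional curve fit against DMSO baseline.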

[13] = read-out: 3-Hydroxy-3-Methylglutaryl-CoA Synthase 2 (HMGCS2), HMGCS2 (gene 3158); test: LTEA_HepaRG_HMGCS2: Life Technologies and Expression Analysis (LTEA) Assay for 3-Hydroxy-3-Methylglutaryl-CoA Synthase 2 (HMGCS2) using HepaRG (AID 2283504)
How it was run: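 Expression of HMGCS2 in human HepaRG liver cells is measured by qRT-PCR 48 h after dosing (highest 100 uM, half-log series, 0.5% DMSO). Values come from bidirectional concentration-response fitting with DMSO as baseline.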

HGF (gene 3082) = test: LTEA_HepaRG_HGF: Life Technologies and Expression Analysis (LTEA) Assay for Hepatocyte Growth Facto (HGF) using HepaRG (AID 2283505)
How it was run: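 Gain or loss of HGF mRNA in human HepaRG liver cells after 48 h chemical exposure; eight concentrations up to 100 uM with 0.5% DMSO vehicle, quantified by TaqMan qRT-PCR.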

[14] = read-out: Intercellular Adhesion Molecule 1 (ICAM1), ICAM1 (gene 3383); test: LTEA_HepaRG_ICAM1: Life Technologies and Expression Analysis (LTEA) Assay for Intercellular Adhesion Molecule 1 (ICAM1) using HepaRG (AID 2283507)
How it was run: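 Gain or loss of transcript in HepaRG hepatic cells is quantified by qRT-PCR after 48 h chemical exposure (up to 100 uM, half-log steps), with DMSO as baseline.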

[15] = read-out: Insulin-like growth factor-binding protein 1 (IGFBP1), IGFBP1 (gene 3484); test: LTEA_HepaRG_IGFBP1: Life Technologies and Expression Analysis (LTEA) Assay for Insulin-like growth factor-binding protein 1 (IGFBP1) using HepaRG (AID 2283508)
How it was run: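 mRNA induction or loss was quantified by qRT-PCR after 48 h chemical exposure of human HepaRG cells, with 0.5% DMSO as vehicle and baseline. Concentration-response over eight points up to 100 uM.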

[16] = read-out: Interleukin 6 (IL6), IL6 (gene 3569); test: LTEA_HepaRG_IL6: Life Technologies and Expression Analysis (LTEA) Assay for Interleukin 6 (IL6) using HepaRG (AID 2283509)
How it was run: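 Changes in IL6 mRNA, up or down relative to 0.5% DMSO controls, were derived from concentration-response curves in human HepaRG cells treated for 48 h at up to 100 uM, with ACTB, GAPDH and POLR2A as normalizers.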

[17] = read-out: Interleukin 6 Receptor (IL6R), IL6R (gene 3570); test: LTEA_HepaRG_IL6R: Life Technologies and Expression Analysis (LTEA) Assay for Interleukin 6 Receptor (IL6R) using HepaRG (AID 2283510)
How it was run: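 Cells were thawed, plated and cultured 48 h, then medium was changed to serum-free induction medium. Chemicals were added in duplicate (100 uM top, half-log steps, 0.5% DMSO) for 48 h. Lysates were analyzed by qRT-PCR for IL6R expression.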

[18] = read-out: Potassium channel subfamily K member 1 (KCNK1), KCNK1 (gene 3775); test: LTEA_HepaRG_KCNK1: Life Technologies and Expression Analysis (LTEA) Assay for Potassium channel subfamily K member 1 (KCNK1) using HepaRG (AID 2283511)
How it was run: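 Human HepaRG cultures receive test chemicals for 48 h in 0.5% DMSO, top concentration 100 uM with half-log dilutions. Induction or suppression of KCNK1 mRNA relative to DMSO is derived by bidirectional fitting of qRT-PCR data.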

Measured: outcome

Cytochrome P450 3A7 (Homo sapiens), sequence (P24462 whole entry, looked up): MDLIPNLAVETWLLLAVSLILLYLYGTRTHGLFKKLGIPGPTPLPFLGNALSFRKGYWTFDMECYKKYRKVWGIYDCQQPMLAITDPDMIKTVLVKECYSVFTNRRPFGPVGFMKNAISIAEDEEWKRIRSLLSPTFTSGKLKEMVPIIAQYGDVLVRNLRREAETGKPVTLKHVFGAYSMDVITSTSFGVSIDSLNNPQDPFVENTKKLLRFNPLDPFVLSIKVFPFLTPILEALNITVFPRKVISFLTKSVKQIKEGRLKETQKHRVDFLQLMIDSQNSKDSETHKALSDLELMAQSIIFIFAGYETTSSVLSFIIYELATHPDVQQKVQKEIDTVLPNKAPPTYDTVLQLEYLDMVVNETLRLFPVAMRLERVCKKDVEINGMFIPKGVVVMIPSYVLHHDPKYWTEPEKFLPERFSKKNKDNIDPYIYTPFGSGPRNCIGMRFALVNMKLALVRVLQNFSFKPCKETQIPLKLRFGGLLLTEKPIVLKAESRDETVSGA
Hypoxia-inducible factor 1-alpha (Homo sapiens), sequence (Q16665 whole entry, looked up): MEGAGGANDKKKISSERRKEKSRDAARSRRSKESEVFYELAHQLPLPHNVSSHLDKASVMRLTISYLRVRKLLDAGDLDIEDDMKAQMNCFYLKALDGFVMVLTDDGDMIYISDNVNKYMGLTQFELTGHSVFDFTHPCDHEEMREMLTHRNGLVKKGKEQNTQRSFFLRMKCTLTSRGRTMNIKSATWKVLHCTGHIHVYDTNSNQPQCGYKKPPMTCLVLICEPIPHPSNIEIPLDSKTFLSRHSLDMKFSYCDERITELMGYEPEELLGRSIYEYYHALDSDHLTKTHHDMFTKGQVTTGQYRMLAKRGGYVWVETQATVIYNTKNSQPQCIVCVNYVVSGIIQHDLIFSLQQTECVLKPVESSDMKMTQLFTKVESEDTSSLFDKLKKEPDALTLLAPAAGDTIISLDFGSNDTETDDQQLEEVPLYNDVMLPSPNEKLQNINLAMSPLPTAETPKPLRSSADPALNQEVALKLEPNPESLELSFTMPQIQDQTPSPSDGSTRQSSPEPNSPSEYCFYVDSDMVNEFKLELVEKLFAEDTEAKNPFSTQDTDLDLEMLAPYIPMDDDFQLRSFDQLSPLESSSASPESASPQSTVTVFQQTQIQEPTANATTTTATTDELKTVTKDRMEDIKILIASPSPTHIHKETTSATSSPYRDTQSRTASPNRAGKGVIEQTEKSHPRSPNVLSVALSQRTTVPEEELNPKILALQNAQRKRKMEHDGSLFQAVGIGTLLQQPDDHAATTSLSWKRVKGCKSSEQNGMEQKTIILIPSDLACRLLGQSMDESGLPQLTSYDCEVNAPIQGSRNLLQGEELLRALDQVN

CS(=O)(=O)OCCCCOS(C)(=O)=O
inactive: all assays above

From PubChem BioAssay (EPA / NIEHS)
